# Test results from PMC7862700, “An all-to-all approach to the identification of sequence-specific readers for epigenetic DNA modifications on cytosine”.
# Tests used:
# Test in all cases: DAPPL (digital affinity profiling via proximity ligation, sequencing); 10 mM Tris-HCl pH 7.5, 50 mM NaCl, 1 mM DTT, 4% glycerol, room temperature, 30 min; GST-TFs on glutathione beads, 16-mer random dsDNA library, 0.1% formaldehyde crosslink after washing; high values mean tight binding
# FLI1 = molecular target: T1, FLI1 (Homo sapiens, UniProt Q01543 1-452); settings: protein: recombinant; tags: N-terminal GST; dsDNA, one strand shown
# T1 sequence: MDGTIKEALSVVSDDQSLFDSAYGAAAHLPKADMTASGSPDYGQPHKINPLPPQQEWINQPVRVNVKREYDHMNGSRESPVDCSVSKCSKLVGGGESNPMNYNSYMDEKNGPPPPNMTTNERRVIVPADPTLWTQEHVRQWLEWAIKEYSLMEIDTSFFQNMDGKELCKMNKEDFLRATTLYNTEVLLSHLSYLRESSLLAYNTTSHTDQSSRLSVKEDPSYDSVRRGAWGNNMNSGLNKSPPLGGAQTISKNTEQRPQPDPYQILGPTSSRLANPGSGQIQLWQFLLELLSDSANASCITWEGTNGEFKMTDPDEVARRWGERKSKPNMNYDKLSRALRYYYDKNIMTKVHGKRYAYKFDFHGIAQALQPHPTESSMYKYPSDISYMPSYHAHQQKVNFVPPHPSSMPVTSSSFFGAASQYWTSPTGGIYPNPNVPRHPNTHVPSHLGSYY
# Method in brief: (§1)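 Human transcription factors fused to GST were expressed in yeast, captured on glutathione beads, given DNA barcodes and pooled with a GST-only negative control. Pools were incubated with 200 nmole of a 16-mer random double-stranded DNA library in Tris/NaCl/DTT/glycerol buffer at room temperature for 30 min. They were then washed, crosslinked with 0.1% formaldehyde, proximity-ligated (BsaI/T4 ligase, 1 h, 37 °C), PCR-amplified and sequenced on an Illumina NextSeq500. Binding signal is each 6-mer's read frequency for a factor divided by its frequency for the GST control.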
# ELK1 = molecular target: T2, ELK1 (Homo sapiens, UniProt P19419 1-428); settings: protein: recombinant; tags: N-terminal GST; dsDNA, one strand shown
# T2 sequence: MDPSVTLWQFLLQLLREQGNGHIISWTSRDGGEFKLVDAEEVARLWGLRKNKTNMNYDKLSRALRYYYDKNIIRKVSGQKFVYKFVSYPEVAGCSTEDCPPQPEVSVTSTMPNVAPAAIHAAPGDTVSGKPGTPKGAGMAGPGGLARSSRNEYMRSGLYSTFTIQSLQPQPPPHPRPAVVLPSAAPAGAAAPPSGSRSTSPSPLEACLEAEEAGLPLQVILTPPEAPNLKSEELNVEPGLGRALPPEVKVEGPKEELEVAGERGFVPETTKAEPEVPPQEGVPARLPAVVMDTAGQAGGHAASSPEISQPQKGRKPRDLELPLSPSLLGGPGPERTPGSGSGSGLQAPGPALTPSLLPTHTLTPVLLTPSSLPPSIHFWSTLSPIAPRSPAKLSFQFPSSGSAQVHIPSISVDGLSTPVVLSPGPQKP
# Method in brief: as §1
# GABPA = molecular target: T3, GABPA (Homo sapiens, UniProt Q06546 1-454); settings: protein: recombinant; tags: N-terminal GST; dsDNA, one strand shown
# T3 sequence: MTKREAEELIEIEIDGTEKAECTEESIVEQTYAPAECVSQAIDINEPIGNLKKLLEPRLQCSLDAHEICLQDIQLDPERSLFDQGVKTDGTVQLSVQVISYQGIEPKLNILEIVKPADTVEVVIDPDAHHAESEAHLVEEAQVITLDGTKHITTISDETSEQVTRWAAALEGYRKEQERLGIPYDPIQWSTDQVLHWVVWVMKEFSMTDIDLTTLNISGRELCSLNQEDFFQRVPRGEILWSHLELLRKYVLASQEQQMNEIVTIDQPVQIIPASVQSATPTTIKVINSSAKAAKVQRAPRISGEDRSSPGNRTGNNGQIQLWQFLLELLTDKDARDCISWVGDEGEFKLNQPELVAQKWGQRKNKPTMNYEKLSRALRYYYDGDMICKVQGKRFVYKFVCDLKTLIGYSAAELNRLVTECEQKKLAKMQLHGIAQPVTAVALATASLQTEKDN
# Method in brief: as §1
# ERG = molecular target: T4, ERG (Homo sapiens, UniProt P11308 1-479); settings: protein: recombinant; tags: N-terminal GST; dsDNA, one strand shown
# T4 sequence: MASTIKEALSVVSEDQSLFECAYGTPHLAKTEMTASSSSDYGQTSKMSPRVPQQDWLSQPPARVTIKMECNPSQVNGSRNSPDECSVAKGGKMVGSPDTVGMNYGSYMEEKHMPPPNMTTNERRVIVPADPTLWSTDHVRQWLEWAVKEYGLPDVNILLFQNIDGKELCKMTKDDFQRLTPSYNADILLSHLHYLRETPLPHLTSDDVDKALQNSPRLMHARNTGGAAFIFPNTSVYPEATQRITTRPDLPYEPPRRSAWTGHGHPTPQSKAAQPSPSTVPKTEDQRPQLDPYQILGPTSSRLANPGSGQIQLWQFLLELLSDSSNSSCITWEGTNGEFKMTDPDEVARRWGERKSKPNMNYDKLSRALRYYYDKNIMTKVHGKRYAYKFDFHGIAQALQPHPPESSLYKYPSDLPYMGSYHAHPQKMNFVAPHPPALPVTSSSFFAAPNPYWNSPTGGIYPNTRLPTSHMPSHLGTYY
# Method in brief: as §1
# ELF1 = ELF1 (Homo sapiens, UniProt P32519 1-619); settings: protein: recombinant; tags: N-terminal GST; dsDNA, one strand shown
# Chain of ELF1 (P32519 whole entry): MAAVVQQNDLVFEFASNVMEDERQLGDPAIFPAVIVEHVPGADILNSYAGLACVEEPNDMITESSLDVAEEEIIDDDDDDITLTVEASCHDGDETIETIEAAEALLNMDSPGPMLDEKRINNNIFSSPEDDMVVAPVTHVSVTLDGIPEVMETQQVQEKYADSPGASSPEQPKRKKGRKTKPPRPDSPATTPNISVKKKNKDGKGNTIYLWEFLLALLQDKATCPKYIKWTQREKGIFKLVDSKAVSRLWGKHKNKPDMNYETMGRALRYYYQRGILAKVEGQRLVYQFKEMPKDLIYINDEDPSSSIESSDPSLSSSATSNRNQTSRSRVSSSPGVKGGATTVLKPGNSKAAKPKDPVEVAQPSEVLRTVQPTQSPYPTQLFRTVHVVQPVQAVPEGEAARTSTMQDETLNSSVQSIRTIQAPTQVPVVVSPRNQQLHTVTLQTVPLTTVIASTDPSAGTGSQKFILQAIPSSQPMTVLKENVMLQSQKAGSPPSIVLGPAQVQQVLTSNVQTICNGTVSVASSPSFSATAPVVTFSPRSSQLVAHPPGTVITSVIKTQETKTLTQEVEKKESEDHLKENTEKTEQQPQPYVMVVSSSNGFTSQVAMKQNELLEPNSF
# Method in brief: as §1
# EHF = molecular target: T5, EHF (Homo sapiens, UniProt Q9NZC4 1-300); settings: protein: recombinant; tags: N-terminal GST; dsDNA, one strand shown
# T5 sequence: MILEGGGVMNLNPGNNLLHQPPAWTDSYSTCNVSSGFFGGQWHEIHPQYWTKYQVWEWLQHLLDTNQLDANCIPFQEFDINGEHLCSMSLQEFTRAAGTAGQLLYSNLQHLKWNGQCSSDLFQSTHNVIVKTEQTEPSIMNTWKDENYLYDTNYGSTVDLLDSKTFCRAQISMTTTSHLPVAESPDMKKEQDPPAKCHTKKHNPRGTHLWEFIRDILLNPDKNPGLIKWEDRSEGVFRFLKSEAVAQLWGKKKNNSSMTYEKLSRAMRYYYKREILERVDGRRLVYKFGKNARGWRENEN
# Method in brief: as §1
# SPI1 = SPI1 (Homo sapiens, UniProt P17947 1-270); settings: protein: recombinant; tags: N-terminal GST; dsDNA, one strand shown
# Method in brief: as §1
# SPIB = SPIB (Homo sapiens, UniProt Q01892 1-262); settings: protein: recombinant; tags: N-terminal GST; dsDNA, one strand shown
# Chain of SPIB (Q01892 whole entry): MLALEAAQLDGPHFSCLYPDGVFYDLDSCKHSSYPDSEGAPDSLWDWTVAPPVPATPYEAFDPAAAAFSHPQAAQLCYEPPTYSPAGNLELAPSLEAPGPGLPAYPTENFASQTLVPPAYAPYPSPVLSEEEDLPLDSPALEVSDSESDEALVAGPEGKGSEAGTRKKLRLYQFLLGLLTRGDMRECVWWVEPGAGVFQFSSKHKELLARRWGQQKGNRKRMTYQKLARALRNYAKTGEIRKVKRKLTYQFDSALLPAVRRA
# Method in brief: as §1
# ELK3 = molecular target: T6, ELK3 (Homo sapiens, UniProt P41970 1-407); settings: protein: recombinant; tags: N-terminal GST; dsDNA, one strand shown
# T6 sequence: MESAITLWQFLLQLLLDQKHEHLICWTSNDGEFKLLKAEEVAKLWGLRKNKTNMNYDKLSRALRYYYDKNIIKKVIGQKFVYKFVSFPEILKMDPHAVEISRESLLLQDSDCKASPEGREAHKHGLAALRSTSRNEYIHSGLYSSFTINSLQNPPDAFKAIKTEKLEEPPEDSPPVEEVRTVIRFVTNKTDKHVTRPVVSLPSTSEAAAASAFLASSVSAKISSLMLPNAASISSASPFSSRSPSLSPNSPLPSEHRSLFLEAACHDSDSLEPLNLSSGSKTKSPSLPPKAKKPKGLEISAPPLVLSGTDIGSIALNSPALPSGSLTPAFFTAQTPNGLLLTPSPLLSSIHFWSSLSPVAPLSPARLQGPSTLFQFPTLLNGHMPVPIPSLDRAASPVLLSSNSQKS
# Method in brief: as §1
# FEV = molecular target: T7, FEV (Homo sapiens, UniProt Q99581 1-238); settings: protein: recombinant; tags: N-terminal GST; dsDNA, one strand shown
# T7 sequence: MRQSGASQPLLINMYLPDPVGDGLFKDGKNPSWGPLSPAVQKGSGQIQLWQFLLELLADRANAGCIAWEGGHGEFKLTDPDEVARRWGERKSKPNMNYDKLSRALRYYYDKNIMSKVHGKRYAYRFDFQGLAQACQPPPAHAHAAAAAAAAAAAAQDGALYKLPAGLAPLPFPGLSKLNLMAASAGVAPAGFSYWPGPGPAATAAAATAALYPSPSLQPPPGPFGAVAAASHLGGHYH
# Method in brief: as §1
# ETV5 = ETV5 (Homo sapiens, UniProt P41161 1-510); settings: protein: recombinant; tags: N-terminal GST; dsDNA, one strand shown
# Chain of ETV5 (P41161 whole entry): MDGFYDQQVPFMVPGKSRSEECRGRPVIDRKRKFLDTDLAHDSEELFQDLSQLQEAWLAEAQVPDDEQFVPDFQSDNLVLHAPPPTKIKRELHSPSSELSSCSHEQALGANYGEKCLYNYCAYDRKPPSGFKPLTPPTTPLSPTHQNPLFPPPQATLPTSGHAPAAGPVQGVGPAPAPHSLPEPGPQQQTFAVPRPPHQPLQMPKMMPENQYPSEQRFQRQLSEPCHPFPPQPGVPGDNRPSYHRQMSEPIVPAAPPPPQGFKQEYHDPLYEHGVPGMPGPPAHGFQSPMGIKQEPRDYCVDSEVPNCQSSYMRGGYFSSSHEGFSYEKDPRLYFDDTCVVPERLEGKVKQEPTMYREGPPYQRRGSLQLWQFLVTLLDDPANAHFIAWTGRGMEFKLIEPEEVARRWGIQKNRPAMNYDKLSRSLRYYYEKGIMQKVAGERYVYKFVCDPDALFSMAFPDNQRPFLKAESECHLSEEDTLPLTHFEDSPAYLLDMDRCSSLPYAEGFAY
# Method in brief: as §1
# HSF1 = HSF1 (Homo sapiens, UniProt Q00613 1-529); settings: protein: recombinant; tags: N-terminal GST; chain copies: 3; dsDNA, one strand shown
# Chain of HSF1 (Q00613 whole entry): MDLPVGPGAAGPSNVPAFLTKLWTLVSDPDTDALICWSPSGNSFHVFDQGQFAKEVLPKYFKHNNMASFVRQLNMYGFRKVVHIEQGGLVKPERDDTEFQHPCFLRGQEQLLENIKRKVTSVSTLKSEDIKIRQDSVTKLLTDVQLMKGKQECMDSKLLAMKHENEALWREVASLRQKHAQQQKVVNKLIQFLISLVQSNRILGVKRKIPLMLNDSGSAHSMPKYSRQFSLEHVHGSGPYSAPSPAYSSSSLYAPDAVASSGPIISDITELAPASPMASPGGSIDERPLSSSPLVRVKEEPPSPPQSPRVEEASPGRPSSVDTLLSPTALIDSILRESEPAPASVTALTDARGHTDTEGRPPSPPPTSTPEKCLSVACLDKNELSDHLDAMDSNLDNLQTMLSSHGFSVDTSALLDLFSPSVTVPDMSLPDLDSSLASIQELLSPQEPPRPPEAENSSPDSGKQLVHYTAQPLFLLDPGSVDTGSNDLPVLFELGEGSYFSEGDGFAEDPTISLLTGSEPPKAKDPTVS
# Method in brief: as §1
# SPIC = molecular target: T8, SPIC (Homo sapiens, UniProt Q8N5J4 1-248); settings: protein: recombinant; tags: N-terminal GST; dsDNA, one strand shown
# T8 sequence: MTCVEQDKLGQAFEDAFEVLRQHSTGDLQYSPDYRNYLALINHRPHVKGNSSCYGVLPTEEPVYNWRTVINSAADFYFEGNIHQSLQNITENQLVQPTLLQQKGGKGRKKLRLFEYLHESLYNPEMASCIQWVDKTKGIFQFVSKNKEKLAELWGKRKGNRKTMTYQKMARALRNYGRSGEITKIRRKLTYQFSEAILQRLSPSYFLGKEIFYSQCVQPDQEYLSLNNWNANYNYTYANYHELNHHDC
# Method in brief: as §1
# ELF4 = ELF4 (Homo sapiens, UniProt Q99607 1-663); settings: protein: recombinant; tags: N-terminal GST; dsDNA, one strand shown
# Chain of ELF4 (Q99607 whole entry): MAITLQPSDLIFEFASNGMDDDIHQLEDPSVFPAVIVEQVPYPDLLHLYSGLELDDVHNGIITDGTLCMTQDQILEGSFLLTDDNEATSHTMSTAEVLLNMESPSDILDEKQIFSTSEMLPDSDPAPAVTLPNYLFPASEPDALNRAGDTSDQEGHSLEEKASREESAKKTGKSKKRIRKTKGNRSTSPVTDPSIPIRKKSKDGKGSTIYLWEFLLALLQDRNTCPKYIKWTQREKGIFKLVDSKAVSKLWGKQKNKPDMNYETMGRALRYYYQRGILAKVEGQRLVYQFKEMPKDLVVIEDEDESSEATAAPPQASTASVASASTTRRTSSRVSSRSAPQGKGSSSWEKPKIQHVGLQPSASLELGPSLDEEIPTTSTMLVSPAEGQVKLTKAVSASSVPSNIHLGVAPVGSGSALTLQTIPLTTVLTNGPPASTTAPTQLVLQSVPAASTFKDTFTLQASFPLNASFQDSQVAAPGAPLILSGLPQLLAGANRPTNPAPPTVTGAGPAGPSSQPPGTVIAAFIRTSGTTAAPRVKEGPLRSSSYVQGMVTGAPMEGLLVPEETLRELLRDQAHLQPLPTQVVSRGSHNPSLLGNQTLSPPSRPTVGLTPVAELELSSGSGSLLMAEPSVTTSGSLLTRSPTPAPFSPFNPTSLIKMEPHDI
# Method in brief: as §1
# ELK4 = molecular target: T9, ELK4 (Homo sapiens, UniProt P28324-2 1-405); settings: protein: recombinant; tags: N-terminal GST; dsDNA, one strand shown
# T9 sequence: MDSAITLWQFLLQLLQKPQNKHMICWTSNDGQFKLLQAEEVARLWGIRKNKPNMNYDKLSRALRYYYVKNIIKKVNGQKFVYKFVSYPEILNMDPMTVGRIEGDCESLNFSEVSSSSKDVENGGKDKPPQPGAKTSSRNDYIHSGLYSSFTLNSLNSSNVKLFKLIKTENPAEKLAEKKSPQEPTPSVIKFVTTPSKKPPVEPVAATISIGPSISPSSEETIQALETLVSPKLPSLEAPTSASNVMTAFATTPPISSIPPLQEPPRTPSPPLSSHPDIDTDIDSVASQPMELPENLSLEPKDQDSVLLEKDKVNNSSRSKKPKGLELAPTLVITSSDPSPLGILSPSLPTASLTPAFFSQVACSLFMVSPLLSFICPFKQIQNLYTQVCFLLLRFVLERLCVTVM
# Method in brief: as §1
# ETV2 = molecular target: T10, ETV2 (Homo sapiens, UniProt O00321 1-342); settings: protein: recombinant; tags: N-terminal GST; dsDNA, one strand shown
# T10 sequence: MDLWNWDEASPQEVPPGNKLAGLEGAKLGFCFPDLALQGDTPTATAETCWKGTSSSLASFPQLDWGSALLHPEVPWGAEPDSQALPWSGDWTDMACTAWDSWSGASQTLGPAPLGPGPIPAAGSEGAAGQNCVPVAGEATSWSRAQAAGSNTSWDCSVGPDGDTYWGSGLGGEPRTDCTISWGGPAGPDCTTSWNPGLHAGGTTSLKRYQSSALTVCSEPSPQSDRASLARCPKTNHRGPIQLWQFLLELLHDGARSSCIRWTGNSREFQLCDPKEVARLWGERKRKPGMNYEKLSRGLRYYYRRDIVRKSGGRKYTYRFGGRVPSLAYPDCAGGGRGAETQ
# Method in brief: as §1
# ELF3 = molecular target: T11, ELF3 (Homo sapiens, UniProt P78545 1-371); settings: protein: recombinant; tags: N-terminal GST; dsDNA, one strand shown
# T11 sequence: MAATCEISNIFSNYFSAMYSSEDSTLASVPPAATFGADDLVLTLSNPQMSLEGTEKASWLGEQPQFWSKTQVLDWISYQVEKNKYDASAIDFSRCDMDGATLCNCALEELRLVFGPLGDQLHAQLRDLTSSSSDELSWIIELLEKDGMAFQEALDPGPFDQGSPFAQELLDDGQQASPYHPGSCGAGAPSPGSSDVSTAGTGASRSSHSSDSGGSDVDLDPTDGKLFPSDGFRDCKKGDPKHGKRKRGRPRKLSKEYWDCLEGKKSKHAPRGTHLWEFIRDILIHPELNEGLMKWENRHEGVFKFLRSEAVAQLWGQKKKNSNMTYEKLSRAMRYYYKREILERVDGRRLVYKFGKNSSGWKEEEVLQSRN
# Method in brief: as §1
# CRX = CRX (Homo sapiens, UniProt O43186 1-299); settings: protein: recombinant; tags: N-terminal GST; dsDNA, one strand shown
# Chain of CRX (O43186 whole entry): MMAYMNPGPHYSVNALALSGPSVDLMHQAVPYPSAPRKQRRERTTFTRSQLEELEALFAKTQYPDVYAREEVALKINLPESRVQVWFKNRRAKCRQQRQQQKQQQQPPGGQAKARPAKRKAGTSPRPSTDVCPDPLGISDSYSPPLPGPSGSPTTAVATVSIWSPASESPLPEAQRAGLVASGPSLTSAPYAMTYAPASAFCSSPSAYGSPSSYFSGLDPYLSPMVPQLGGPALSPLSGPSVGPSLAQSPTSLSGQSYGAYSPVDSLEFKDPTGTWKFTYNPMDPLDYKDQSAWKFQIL
# Method in brief: as §1
# ETV1 = ETV1 (Homo sapiens, UniProt P50549 1-477); settings: protein: recombinant; tags: N-terminal GST; dsDNA, one strand shown
# Chain of ETV1 (P50549 whole entry): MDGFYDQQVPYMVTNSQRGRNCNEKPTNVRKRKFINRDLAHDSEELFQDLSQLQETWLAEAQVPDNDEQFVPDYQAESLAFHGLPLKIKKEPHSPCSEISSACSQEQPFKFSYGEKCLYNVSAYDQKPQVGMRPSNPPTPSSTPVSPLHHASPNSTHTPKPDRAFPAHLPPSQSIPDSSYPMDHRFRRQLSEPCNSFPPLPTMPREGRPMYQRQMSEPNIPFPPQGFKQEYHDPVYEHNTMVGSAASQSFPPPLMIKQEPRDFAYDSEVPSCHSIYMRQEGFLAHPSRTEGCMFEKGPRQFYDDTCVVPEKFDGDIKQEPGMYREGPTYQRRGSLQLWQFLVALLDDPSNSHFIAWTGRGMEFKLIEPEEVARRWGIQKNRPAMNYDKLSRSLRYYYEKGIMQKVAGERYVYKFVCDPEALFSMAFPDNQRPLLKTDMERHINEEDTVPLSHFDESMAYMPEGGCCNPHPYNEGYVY
# Method in brief: as §1
sequence,measurement,setting,value
CCTATC,binding signal,FLI1,"1.27 fold enrichment (6-mer frequency, TF over GST control)"
same,binding signal,ELK1,"1.27 fold enrichment (6-mer frequency, TF over GST control)"
same,binding signal,GABPA,"1.13 fold enrichment (6-mer frequency, TF over GST control)"
same,binding signal,ERG,"1.15 fold enrichment (6-mer frequency, TF over GST control)"
same,binding signal,ELF1,"1.15 fold enrichment (6-mer frequency, TF over GST control)"
same,binding signal,EHF,"1.18 fold enrichment (6-mer frequency, TF over GST control)"
same,binding signal,SPI1,"1.14 fold enrichment (6-mer frequency, TF over GST control)"
same,binding signal,SPIB,"1.31 fold enrichment (6-mer frequency, TF over GST control)"
same,binding signal,ELK3,"1.45 fold enrichment (6-mer frequency, TF over GST control)"
same,binding signal,FEV,"1.16 fold enrichment (6-mer frequency, TF over GST control)"
same,binding signal,ETV5,"1.14 fold enrichment (6-mer frequency, TF over GST control)"
same,binding signal,HSF1,"1.06 fold enrichment (6-mer frequency, TF over GST control)"
same,binding signal,SPIC,"1.1 fold enrichment (6-mer frequency, TF over GST control)"
same,binding signal,ELF4,"1.16 fold enrichment (6-mer frequency, TF over GST control)"
same,binding signal,ELK4,"1.14 fold enrichment (6-mer frequency, TF over GST control)"
same,binding signal,ETV2,"1.08 fold enrichment (6-mer frequency, TF over GST control)"
same,binding signal,ELF3,"1.23 fold enrichment (6-mer frequency, TF over GST control)"
same,binding signal,CRX,"1.15 fold enrichment (6-mer frequency, TF over GST control)"
same,binding signal,ETV1,"1.16 fold enrichment (6-mer frequency, TF over GST control)"
